High-throughput results (PubChem)
Sfp PPTase inh: Sfp phosphopantetheinyl transferase inhibition; AID 1490; Potency, µM, for inactives: largest response in the series, negative = inhibition, usual class: inhibitors; Q9F4F7; 3.5% of 310,000 active; Biochemical Sfp PPTase activity, qHTS;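 also: the enzyme is Sfp with the accession as filed and its product quenches rhodamine fluorescence; potency is read from the fitted curve at half-maximal effect; 0% = enzyme reaction without inhibitor and -100% = no enzyme wells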
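With Hepes-Na pH 7.6 buffer containing 10 mM MgCl2, Sfp (15 nM) modified BHQ-2-YbbR (12.5 uM) using rhodamine-CoA (5 uM). Two reads 30 minutes apart at 525/598 nm yielded each well's rate.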
Tau fibril ThT: tau fibrillization inhibition (ThT binding); P10636; recombinant tau K18 P301L, heparin-induced fibrillization, ThT fluorescence; Potency, µM (top dose mostly 57.4 µM), for the others: at the highest dose activity, negative = inhibition, actives largely listed as inhibitors; 2.1% of 270,000 active; AID 1460; also: potency is read from the fitted curve at half-maximal effect; nearly all actives have a fitted effect of over 55% in size
Target sequence (P10636 561-689 P618L limits assumed): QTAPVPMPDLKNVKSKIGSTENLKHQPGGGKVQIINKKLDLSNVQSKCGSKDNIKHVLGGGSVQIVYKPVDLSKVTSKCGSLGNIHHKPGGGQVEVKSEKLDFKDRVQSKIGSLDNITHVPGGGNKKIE
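Heparin-induced (20 uM) aggregation of recombinant human K18 P301L tau, 15 uM unlabeled with 0.24 uM labeled, pH 7 acetate buffer, 6 hr at 37 C with compound. Fibrils quantified by 30 uM ThT fluorescence after 1 hr ambient incubation.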
Tau fluor counter: counter-screen for tau fibril formation inhibitors | tau K18 P301L Alexa594 fluorescence, heparin fibrillization | Potency, µM (doses to about 57.7 µM), inactives show top-dose activity change, negative = decrease | 0.93% of 280,000 active; also: potency is read from the fitted curve at half-maximal effect; nearly all actives have a fitted effect of over 55% in size
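Human K18 P301L tau (15 uM unlabeled plus 0.24 uM Alexa 594-labeled, final) in 100 mM sodium acetate pH 7 was mixed with compound and 20 uM heparin and incubated 6 hr at 37 C.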
G9a inh: G9a (human) methyltransferase inhibition. Q96KQ7. G9a H3K9 monomethylation, AlphaScreen, 2 h. Potency, µM (top dose mostly 102 µM), for inactives: at the highest dose activity, negative = inhibition, usual class: inhibitors. 8.8% of 350,000 active; also: potency is read from the fitted curve at half-maximal effect; nearly all actives have a fitted effect of over 75% in size
Target sequence (Q96KQ7 913-1193 limits assumed): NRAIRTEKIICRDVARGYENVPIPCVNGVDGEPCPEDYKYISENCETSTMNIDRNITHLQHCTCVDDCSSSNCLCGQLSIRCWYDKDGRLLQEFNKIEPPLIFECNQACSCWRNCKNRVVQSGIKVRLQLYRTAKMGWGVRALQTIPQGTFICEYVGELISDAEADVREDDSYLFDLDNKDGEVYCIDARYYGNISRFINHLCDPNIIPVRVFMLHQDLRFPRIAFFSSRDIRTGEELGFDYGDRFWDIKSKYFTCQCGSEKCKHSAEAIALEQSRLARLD
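Methyltransferase reactions run at room temperature for 2 h (20 nM enzyme, 500 nM biotin-H3K9 peptide, 20 uM SAM) after a 15 min compound preincubation; product detected by AlphaScreen beads and anti-H3K9me1 antibody.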
Coupling enz: inhibits coupling enzyme system, counter-screen for aldolase hits; 0.67% of 290,000 active; coupling enzyme system counterscreen, AmpLite Red fluorescence; AID 2472; activity change, negative = inhibition, % at 58.2 µM, hits read low; in the data active = activity change below about -30%
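Final compound at 57.5 uM, incubated 10 min at RT with coupling enzyme reagent (glyceraldehyde-3-phosphate), then 20 min with substrate and AmpLite Red detection. Fluorescence read at 525/598 nm; tests interference with the coupling assay, not aldolase inhibition.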
Tau FP inhib: inhibitors of human tau fibril formation | 0.39% of 280,000 active | K18 P301L tau heparin fibrillization, Alexa594 FP, 6 h | AID 1468 | P10636 | Potency, µM (doses to about 57.7 µM), for the others: at the top dose activity, negative = inhibition, actives largely listed as inhibitors; also: potency is read from the fitted curve at half-maximal effect; nearly all actives have a fitted effect of over 55% in size
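Heparin (20 uM) drove fibril formation of recombinant tau K18 P301L, 15 uM unlabeled with 0.24 uM Alexa 594 label, for 6 hr at 37 C in 100 mM sodium acetate pH 7. Fluorescence polarization (555/632 nm) read 1 hr after 30 uM ThT.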
The depositor's hits bear a star; [ ] = another dose, or the depositor's remark. In the library only some 11% were active in any assay of this set; here they are far more common. Unless noted, calls follow the shape of the dose curve; as a rule, active = well fitted curve in the direction sought with a large enough effect; inconclusive = small, poorly fitted or top-dose-only effect, or another doubt; inactive = no such curve, though single readings can be large; an effect the other way counts as inactive or inconclusive. Unless noted, % is scaled to controls: 0 for no effect and ±100 for the full control effect.

For COc1ccc(C(=O)Nc2ccnn2C2CCN(C(=O)C3CCOC3)CC2)cc1 (centres undefined) the results were Sfp PPTase inh 16%, G9a inh 79% and Coupling enz 1.
Screening O=[N+]([O-])c1ccc(/C=C/c2ccncc2)cc1 returned Sfp PPTase inh 14%, Tau fibril ThT inconclusive, Tau fluor counter -19%, G9a inh 6%[12.7 µM], Coupling enz 0 and Tau FP inhib 0%.
Screening Cn1cccc1C(=O)N1CCC2(CCCN(Cc3ccccc3)C2)CC1 returned Sfp PPTase inh 10%, G9a inh 5%[12.7 µM] and Coupling enz 2.
Screening CC1C/C(=C/c2cccs2)C(=O)/C(=C/c2cccs2)C1 (centres undefined) returned Sfp PPTase inh -5%, Tau fibril ThT inconclusive, Tau fluor counter -17%, G9a inh 35µM*, Coupling enz -1 and Tau FP inhib -6%.
Screening COc1cccc(/C=C2\SC(=S)N(CCCC(=O)N3CCCCC3CCO)C2=O)c1 (centres undefined) returned Sfp PPTase inh -24% and G9a inh inconclusive.
`C[n+]1cc(C(=O)N2CCCCC2)ccc1/C=C/c1c[nH]c2ccccc12` gave Sfp PPTase inh -4%, Tau fibril ThT inconclusive, Tau fluor counter -12%, Coupling enz -12 and Tau FP inhib -9%.
`CC1CCN(C(=O)Cn2nnc(-c3ccc([N+](=O)[O-])cc3)n2)CC1` gave Sfp PPTase inh 4%, G9a inh inconclusive and Coupling enz -2.
`C=C1CCN(C(C(=O)O)C(C)C)S(=O)(=O)c2ccccc21` (centres undefined) gave Sfp PPTase inh 3% and Coupling enz 6.
Screening O=C(NCC(=O)N1CCCCCCC1)c1cccc([N+](=O)[O-])c1 returned G9a inh 1.3µM*.
`CNCCOc1ccccc1C(C)(C)C` gave Sfp PPTase inh inconclusive, Tau fibril ThT 2%, Tau fluor counter -6%, G9a inh 13µM*, Coupling enz -13 and Tau FP inhib -1%.
Cc1c(C(=O)O)cccc1-c1ccc(/C=N/Nc2ccc(Br)cc2)o1 was read as Sfp PPTase inh inconclusive, Tau fibril ThT 11µM*, Tau fluor counter inconclusive, G9a inh 10µM*, Coupling enz -4 and Tau FP inhib -12%.
`Cc1ccccc1-n1c(-c2csc(C)c2C)n[nH]c1=S` gave Sfp PPTase inh -11%, Tau fibril ThT -11%, Tau fluor counter -6%, G9a inh 1µM*, Coupling enz 2 and Tau FP inhib 0%.
Screening COC(=O)c1c(NC(=O)C(C)Oc2ccc(Cl)cc2Cl)sc2c1CCCC2 (centres undefined) returned Tau fibril ThT -17%, Tau fluor counter -12%, G9a inh 3.5µM* and Tau FP inhib -12%.
CCOc1ccc(/C=C2\SC(=S)N(NS(=O)(=O)c3ccccc3)C2=O)cc1OC was read as Sfp PPTase inh -24%, Tau fibril ThT 14µM*, Tau fluor counter -6%, Coupling enz 8 and Tau FP inhib 8%.
Screening Nc1ccc(S(=O)(=O)c2ccc(Cl)cc2)cc1 returned Sfp PPTase inh 7%, Tau fibril ThT -10%, Tau fluor counter -9%, G9a inh 7%[59 µM], Coupling enz -3 and Tau FP inhib -7%.
`Cc1cc2ncn(-c3ncccc3[N+](=O)[O-])c2cc1C` gave Sfp PPTase inh 40µM*, G9a inh 11µM* and Coupling enz -5.
CC(=O)Nc1ccc(/C=N/NC(=O)c2cc(-c3ccco3)nc3ccccc23)cc1 was read as Sfp PPTase inh 8%, Tau fibril ThT -26%, Tau fluor counter -22%, Coupling enz 4 and Tau FP inhib 0%.
For Cn1ncc(C(N)=O)c1NC(=S)NC(=O)c1ccc(Br)o1 the results were Sfp PPTase inh -87%, Tau fibril ThT -12%, Tau fluor counter -9%, G9a inh 18µM*, Coupling enz -1 and Tau FP inhib 1%.
For O=C(NCCc1ccc(Cl)cc1)c1cnc2sc(N3CCCC3)nn2c1=O the results were Tau fibril ThT 4%, Tau fluor counter 2%, G9a inh 5%[59 µM] and Tau FP inhib 3%.
O=C(Nc1ccccc1)c1ccc(-c2ccc([N+](=O)[O-])cc2)o1 was read as Sfp PPTase inh 50µM*, G9a inh 35µM* and Coupling enz -1.
For S=c1[nH]nc(-c2ccccn2)n1/N=C/c1cccs1 the results were Sfp PPTase inh -16%, Tau fibril ThT -17%, Tau fluor counter -14%, G9a inh 3.2µM*, Coupling enz 0 and Tau FP inhib -10%.
CCc1nnc2c(N(C)S(=O)(=O)c3ccc(C)cc3)nc3ccccc3n12 was read as Sfp PPTase inh 25%, G9a inh -13% and Coupling enz -1.
For CC(C)(C)c1cc(C(=O)O)n[nH]1 the results were Sfp PPTase inh -23%, Tau fibril ThT 4%, Tau fluor counter -4%, G9a inh 13µM*, Coupling enz 5 and Tau FP inhib -4%.
For Cn1c(=O)cc(N2CCN(C(=O)c3ccco3)CC2)[nH]c1=O the results were Sfp PPTase inh 2%, Tau fibril ThT -1%, Tau fluor counter 6%, Coupling enz -18 and Tau FP inhib -7%.
For COc1ccc2c(c1)C(=O)[C@H](OC(=O)N[C@H](C)C1CCCCC1)[C@@H](c1ccc(OC)c(Br)c1)O2 the results were Sfp PPTase inh 0%, Tau fibril ThT -6%, Tau fluor counter -8%, Coupling enz 1 and Tau FP inhib 3%.
Screening CCN1CCN(c2nc3c(C)cccn3c(=O)c2/C=C(\C#N)S(=O)(=O)c2ccc(C)cc2)CC1 returned Sfp PPTase inh -13%, Tau fibril ThT -14%, Tau fluor counter -16%, G9a inh 50µM*, Coupling enz 1 and Tau FP inhib -5%.
Screening CCOC(=O)N1CCc2c(sc3c2c(=O)n(Cc2ccccc2)c(=O)n3CC(=O)Nc2cccc(CC)c2)C1 returned Tau fibril ThT 6%, Tau fluor counter -27%, G9a inh 1%[59 µM] and Tau FP inhib inconclusive.
